# Screening data (PubChem BioAssay)
# An excerpt weighted towards active compounds, which were near 19% of everything screened.
# S-ASM inh: blocks human secretory acid sphingomyelinase | placental ASM, HMU-PC fluorogenic substrate, 60 min | Potency, µM (titrated, usually from 57.5 µM), for the others: at the top dose activity change, negative = inhibition, actives largely listed as inhibitors | 0.006% of 340,000 active | AID 504937; also: potency is read from the fitted curve at half-maximal effect
# Target sequence (P17405 47-631 limits assumed): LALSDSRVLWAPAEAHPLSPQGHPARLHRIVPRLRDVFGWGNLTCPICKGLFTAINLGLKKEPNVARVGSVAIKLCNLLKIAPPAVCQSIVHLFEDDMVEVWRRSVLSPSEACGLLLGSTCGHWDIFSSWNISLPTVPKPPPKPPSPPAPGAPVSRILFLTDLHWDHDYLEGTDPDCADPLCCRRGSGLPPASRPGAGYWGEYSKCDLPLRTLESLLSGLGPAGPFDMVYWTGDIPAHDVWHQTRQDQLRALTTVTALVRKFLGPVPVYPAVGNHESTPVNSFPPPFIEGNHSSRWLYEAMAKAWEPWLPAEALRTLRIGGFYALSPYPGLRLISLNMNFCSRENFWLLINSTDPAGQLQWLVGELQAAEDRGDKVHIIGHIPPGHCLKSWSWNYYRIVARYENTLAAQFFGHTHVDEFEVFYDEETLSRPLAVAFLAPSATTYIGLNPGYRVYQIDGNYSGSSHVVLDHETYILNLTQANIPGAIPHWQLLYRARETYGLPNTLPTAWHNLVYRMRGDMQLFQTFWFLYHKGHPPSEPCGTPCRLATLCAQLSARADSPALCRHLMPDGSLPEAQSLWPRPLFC
#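 Fluorescence read-out (Ex 386 nm, Em 447 nm) after stopping the reaction at pH 10. Enzyme: ASM from human placenta; substrate HMU-PC0, 9 uM final; 60 min, 37 °C. Compound preincubation 10 min, ambient temperature.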
# DT40 TDP1 CPT: DT40-hTDP1 cell growth loss with CPT. chicken DT40 Tdp1-/-;hTDP1 cells + 20 nM CPT, ATP luminescence, 48 h. Potency, µM (titrated, usually from 46.2 µM), for inactives: top-dose activity change, negative = growth inhibition, hits mostly inhibitors. 12% of 420,000 active. AID 686979; also: potency is read from the fitted curve at half-maximal effect; % is scaled to controls: 0 for no effect and ±100 for the full control effect; nearly all actives have a fitted effect of over 55% in size
#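 Chicken DT40 Tdp1-/- cells stably complemented with human TDP1 were seeded at 400 cells/well in medium containing 20 nM camptothecin, exposed to pin-transferred compounds, and grown at 37 °C for at least 48 hr. Viability was read as ATP luminescence.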
# IL1B secr inh: inflammasome signaling inhibition, IL-1 beta readout; THP-1 LPS/ATP IL-1B secretion, AlphaLISA, 16 h; active compounds read low; activity change, % at 57.5 µM; 4.7% of 360,000 active; in the data active = activity change below about -50%; inconclusive = mostly about -30% to -49%; also: % is scaled to controls: 0 for no effect and ±100 for the full control effect
#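 THP-1 cells pretreated 1 hr with compounds (up to 57.5 uM final), then stimulated with LPS (250 ng/mL final) plus ATP (1.25 mM final); secreted IL-1B measured by AlphaLISA after 16 hr, decreased signal indicating inhibition.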
# TGFb SMAD3 inh: TGF-b pathway inhibition | AID 588855 | 1.2% of 410,000 active | Potency, µM (series often up to 46.1 µM), for inactives: at the top dose activity, negative = inhibition, hits mostly inhibitors | HepG2 CAGA-GFP TGF-b/SMAD3 reporter, GFP fluorescence, 18 h; TGF-beta stimulated, 500 pg/mL final; also: potency is read from the fitted curve at half-maximal effect; % is scaled to controls: 0 for no effect and ±100 for the full control effect; nearly all actives have a fitted effect of over 65% in size
#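 HEPG2 CAGA-GFP, 1000 cells/well; 2 h settle, 37 C; cpd via pin tool; TGF-b 500 pg/mL final; 18 h, 37 C; GFP imaging ex488/em500-530; %Activity normalised to -TGF-b and +DMSO controls; CRC fit, curve class.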
# DT40 TDP1 no CPT: qHTS for Inhibitors of human tyrosyl-DNA phosphodiesterase 1 (TDP1): qHTS in cells in absence of CPT. DT40 Tdp1-/- hTDP1 cells, no CPT, ATP luminescence, 48 h. Potency, µM (series often up to 46.2 µM), for inactives: at the highest dose activity change, negative = growth inhibition, hits mostly inhibitors. 15% of 420,000 active. AID 686978, 2013; also: potency is read from the fitted curve at half-maximal effect; % is scaled to controls: 0 for no effect and ±100 for the full control effect; nearly all actives have a fitted effect of over 55% in size
#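 Seeded 400 DT40-hTDP1 cells/well (vehicle DMSO, no 20 nM CPT); pinned compounds; ≥48 hr at 37 °C; CellTiter-Glo luminescence as viability measure.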
# HepG2 tox: HepG2 cytotoxicity, counter-screen for TGF-b inhibitors | HepG2 CAGA-GFP viability, ATP luminescence, 18 h | Potency, µM (doses to about 46.1 µM), for the others: top-dose activity change, negative = cytotoxicity, actives largely listed as cytotoxic | 0.76% of 410,000 active; also: potency is read from the fitted curve at half-maximal effect
#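 HepG2 CAGA-GFP cells (1000/well, DMEM with 1% FBS) received compound, then TGF-beta at 500 pg/mL final, and were incubated 18 hours at 37 degrees C. Viability was read by CellTiter-Glo luminescence. Media-only wells were set as complete cell-killing and DMSO as no toxicity.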
# The depositor's hits bear a star; ? = inconclusive; / = no result given. Unless noted, calls follow the shape of the dose curve; as a rule, active = well fitted curve in the direction sought with a large enough effect; inconclusive = small, poorly fitted or top-dose-only effect, or another doubt; inactive = no such curve, though single readings can be large; an effect the other way counts as inactive or inconclusive.
SMILES,S-ASM inh,DT40 TDP1 CPT,IL1B secr inh,TGFb SMAD3 inh,DT40 TDP1 no CPT,HepG2 tox
CC1(C(=O)Nc2cccc(OC(F)(F)F)c2)Cc2c(-c3cccc(C(N)=O)c3)ccnc2O1 (centres undefined),/,?,17,-19%,21µM*,-36%
O=C(Nc1ccc(Cl)cc1)c1cc(Br)ccc1OCC(=O)N1CCOCC1,-15%,?,-92*,-22%,?,-30%
COc1ccc(Nc2ncc(C(=O)Nc3cc(Cl)c(OC)cc3OC)c3ccccc23)cc1,/,?,/,-2%,?,-9%
O=C(NCCc1ccccc1)c1ccc2c(c1)N(Cc1c(F)cccc1Cl)C(=O)CS2,/,15µM*,/,?,9.2µM*,-11%
Cc1noc(C)c1CSCC(=O)Nc1ccc(S(=O)(=O)C(F)F)cc1,-3%,-13%,-3,0%,-28%,0%
CN(C)CCCN(C(=O)c1ccc(S(=O)(=O)N2CCCCCC2)cc1)c1nc2cc3c(cc2s1)OCO3,/,?,-12,?,?,-60%
O=[N+]([O-])c1cccc(NC(=S)NCc2ccncc2)c1,1%,-38%,29,-7%,-14%,-17%
CCc1ccc(NC(=O)CSc2nc3n[nH]c(C)c3c(=N)n2-c2cccc(OC)c2)cc1,?,18µM*,-19,11%,26µM*,-15%
Cc1nnc(N2CCC(C(=O)NCCc3ccccc3)CC2)c2nn(-c3ccccc3)c(C)c12,/,?,/,-20%,26µM*,-17%
CCCCC1CC2=C(C(=O)OC(C)(C)O2)C(c2cccc3ccccc23)O1 (centres undefined),/,?,-23,?,23µM*,-46%
COC(=O)C1=C(C)NC(C)=C(C(=O)OC)C1c1ccc2ccccc2n1,101%,-7%,9,-13%,-17%,7%
COc1ccc(-c2[nH]c(-c3ccc(Cl)cc3)nc2SCC(=O)NCC2CCCO2)cc1 (centres undefined),/,10µM*,/,?,7.3µM*,-43%
CCOC(=O)CS(=O)(=O)c1nc(-c2ccc(F)cc2)cc(C(F)(F)F)n1,-2%,0.52µM*,-119*,?,0.82µM*,-96%
COc1ccc(NC(=O)c2cc3ccc4c5ccccc5[nH]c4c3cc2O)cc1,83%,0%,-19,3%,-16%,-11%
Cc1coc(C)c1C(=O)CC1(O)C(=O)N(CCc2ccccc2)c2ccccc21 (centres undefined),-1%,?,-2,0%,?,-12%
c1ccc(-n2ncc3c(N4CCN(CCOc5cccc6ccccc56)CC4)ncnc32)cc1,-28%,16µM*,8,-1%,26µM*,-9%
Cn1cc(/C=N/n2cnc3scc(-c4ccc(Cl)cc4)c3c2=O)c2ccccc21,6%,0.58µM*,142,-26%,0.82µM*,3%
CCOC(=O)CNC(=O)CSc1ccc(-c2nc3ccccc3[nH]2)cn1,-4%,-19%,?,-8%,?,-26%
CN1CCN(C(=O)/C(=C/c2cccc([N+](=O)[O-])c2)NC(=O)c2ccccc2)CC1,-2%,-1%,-5,11%,-18%,8%
Cn1cccc1C(=O)OCC(=O)NC1CCS(=O)(=O)C1 (centres undefined),9%,18%,-12,?,-15%,-8%
O=C(c1cc2ccccc2cc1O)N1CCN(c2ccc([N+](=O)[O-])cc2)CC1,/,29µM*,0,?,15µM*,-4%
Cc1ccc2c(c1)C(c1ccccc1)N(C(=O)Cc1ccc(F)cc1)CC(=O)N2 (centres undefined),/,?,/,?,?,-5%
COc1cc(CNc2ccc(N3CCN(C(C)=O)CC3)cc2)ccc1OCc1ccc(F)cc1,-2%,?,-19,?,16µM*,-16%
Cc1ccc(C)c(-n2[nH]c3c4c(ccc3c2=O)C(=O)c2ccccc2C4=O)c1,-3%,?,-7,-2%,?,1%
CCOc1cc2c(cc1OCC)C(CC(=O)O)N(C(=O)Nc1ccc(Br)c(C)c1)CC2 (centres undefined),/,-12%,/,20%,?,-61%
SMILES,S-ASM inh,DT40 TDP1 CPT,IL1B secr inh,TGFb SMAD3 inh,DT40 TDP1 no CPT,HepG2 tox
CC1CN(C(=O)CCC(=O)NCc2ccc(Cl)cc2)c2ccccc2S1 (centres undefined),-5%,-24%,-5,15%,-21%,6%
CCCCN1/C(=C/c2ccc3ccccc3[n+]2CC)Sc2ccccc21,-1%,0.26µM*,-98*,67%,0.23µM*,-30%
COc1cc(C(c2nnnn2C2CCCC2)N2CCc3ccccc3C2)ccc1O (centres undefined),1%,?,-6,13%,12µM*,2%
COc1ccc(NC(=O)c2sc3nc(C)c(C(=O)Nc4ccc(C)cc4C)c(-c4ccccc4Cl)c3c2N)cc1,/,-4%,/,19%,-30%,-8%
CCOC(=O)c1c(NC(=O)c2cc3nc(-c4ccccc4)cc(C(F)(F)F)n3n2)sc2c1CCC(C)C2 (centres undefined),/,23µM*,/,58%,18µM*,17%
Cn1c(N)c(C(=O)COC(=O)c2cc(C3CC3)nc3ccccc23)c(=O)n(Cc2ccccc2)c1=O,-8%,-27%,2,?,-25%,-10%
COc1cc(C(=O)NNC(=O)c2cc(-c3ccccc3)n[nH]2)cc(OC)c1C,-6%,0%,-64*,-20%,-15%,-18%
O=C(CCC(=O)NC1CCCCC1)Nc1cccnc1,4%,-8%,0,16%,5%,-5%
COc1ccc(-c2cc3ccccc3[nH]2)cc1,29%,-2%,5,1%,-1%,9%
O=C(COc1cc(Cl)ccc1Cl)N1CCNC1=O,0%,49%,5,7%,0%,7%
O=C(CSc1ncnc2c1nnn2Cc1ccccc1)NC1CCCC1,6%,4%,?,?,-2%,12%
CCOC(=O)C1CCC(CN(Cc2c(Cl)cccc2Cl)S(=O)(=O)c2ccc(Cl)cc2)CC1 (centres undefined),/,?,/,0%,21µM*,-2%
CCSC(=O)N1c2ccc(OC)cc2C=CC1C#N (centres undefined),-2%,0.0082µM*,-7,?,0.0052µM*,13%
CCCCCC1CCNCC1,/,6.3µM*,/,?,8.9µM*,-51%
CCOC(=O)c1ccc(N2CCN(c3cccc(OC)c3)CC2)c(NC(=O)Nc2ccc(OCC)cc2)c1,/,?,/,-11%,-23%,-36%
